Most compounds without a hit are left out; they make up all but 6.7% or so of the library.
Pf Dd2 inh: inhibitors of Plasmodium falciparum Dd2 growth; activity change, % at 10 µM; 2.3% of 94,000 active; AID 1159554; P. falciparum Dd2 growth, SYBR Green, 72 h; stronger effect = lower value; in the data active means activity change below about -80%; inconclusive means no clear call, values can overlap the other calls
C diff growth: blocks growth of Clostridium difficile | Clostridium difficile clinical isolate growth, OD600, 24 h; stronger effect = lower value | 0.25% of 86,000 active | growth activity, negative = inhibition, % at 16 µg/mL (by protocol);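 active means mean growth activity at or below -80% and every replicate also at or below -80%; inconclusive means mean at or below -80% but some replicate above -80%; inactive means mean growth activity above -80%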;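 further: 0% = DMSO wells and -100% = levofloxacin 16 µg/mL wells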
T cruzi growth-1: blocks T. cruzi growth in NIH3T3 culture | inhibition, % at 8.34 µM | 5.9% of 77,000 active | AID 624255 | T. cruzi beta-gal in NIH3T3, GalScreen luminescence, 90 h;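 active means mean inhibition above about 93%, with at least 55% of replicates each passing it, limit read from the data, passing the limit was not always enough; inconclusive means only one of those two conditions holds; inactive means neither condition holds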
T cruzi growth-2: inhibitors of T. cruzi proliferation | shares compounds with T cruzi growth-1 | T. cruzi beta-gal in NIH3T3, GalScreen luminescence, 90 h | inhibition, % at 8.35 µM | 72% of 5,600 active | AID 651739;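 active means mean replicate inhibition above about 95% and at least 55% of replicates individually reaching it, limit read from the data; inconclusive means only one of the two criteria is met; inactive means neither criterion is met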
T cruzi growth-3: blocks T. cruzi growth in NIH3T3 host cells; shares compounds with T cruzi growth-1; T. cruzi beta-gal in NIH3T3, GalScreen luminescence, 90 h; inhibition, % at 2.09 µM; 21% of 5,600 active; AID 651740;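 active means mean inhibition above about 95%, with at least 55% of replicates also reaching it, limit read from the data; inconclusive means meets just one of the two conditions; inactive means meets neither condition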;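 further: plate controls were neutral control median for no effect and positive control median for full effect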
3T3 cytotox: NIH/3T3 (mouse) viability loss; shares compounds with T cruzi growth-1; 14% of 5,600 active; NIH/3T3 viability, CellTiter-Glo ATP luminescence, 90 h; cytotoxicity (signal decrease), % at 8.35 µM;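 active means mean signal decrease across replicates above about 35% based on untreated-well scatter, with enough replicates individually passing, limit read from the data; inconclusive means no rule stated though some were filed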;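 further: 0% = median of neutral control wells and 100% = median of positive control wells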
NIH3T3 tox 2: kills mouse NIH/3T3 fibroblasts; shares compounds with T cruzi growth-1; NIH/3T3 viability, CellTiter-Glo ATP luminescence, 90 h; inhibition, % at 24.9 µM; 56% of 5,600 active;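 active means mean loss of cell viability signal at or above a set limit, and enough replicates individually reaching it; inconclusive means meets only the mean limit or only the replicate share; inactive means meets neither condition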;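 further: 0% = median of neutral control wells and 100% = median of positive control wells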
The depositor's hits bear a star; u = inconclusive; x = no result shown; ! = not confirmed by another sample.

SMILES | Pf Dd2 inh | C diff growth | T cruzi growth-1 | T cruzi growth-2 | T cruzi growth-3 | 3T3 cytotox | NIH3T3 tox 2
COCC(=O)Nc1ccc2c(c1)[C@H]1C[C@@H](CC(=O)NCc3ccccc3)O[C@H](CO)[C@H]1O2 | 9 | x | 36 | x | x | x | x
COC(=O)[C@@H]1[C@@H](CO)[C@@H]2Cn3c(ccc(-c4ccccc4)c3=O)[C@@H]2N1Cc1cccc(F)c1 | -12 | 9 | u | 26 | -17 | -8 | -1
CC(C)C#Cc1cnc2c(c1)C(=O)N([C@H](C)CO)C[C@H](C)[C@@H](CN(C)Cc1cncnc1)O2 | 26 | 1 | -36 | x | x | x | x
Cc1cccc(-c2ccc([C@@H]3[C@@H](CO)N4CCCCN(S(=O)(=O)c5ccccc5C)C[C@H]34)cc2)c1 | -39 | -3 | 81 | x | x | x | x
COc1ccc(NC(=O)N(C)C[C@@H]2Oc3ccc(NS(=O)(=O)c4ccc(OC)cc4)cc3CC(=O)N([C@H](C)CO)C[C@@H]2C)cc1 | 30 | 1 | 5 | x | x | x | x
COc1ccc(-c2ccccc2[C@@H]2[C@H](C#N)N(C(=O)C3CCCC3)[C@H]2CO)cc1 | 13 | 6 | x | x | x | x | x
CN1C(=O)c2cc(NC(=O)c3cccc(F)c3)ccc2OC[C@H]2O[C@@H](CC(=O)N3CCc4ccccc4C3)CC[C@H]21 | -2 | -7 | 104* | 97* | 26 | 24 | 38*
C[C@H](CO)N1C[C@H](C)[C@H](CN(C)Cc2ccc(F)cc2)Oc2ncc(/C=C/c3ccccc3)cc2C1=O | -63 | 26 | x | x | x | x | x
CCC(=O)N1[C@H](CO)[C@@H](c2ccc(-c3cccnc3)cc2)[C@@H]1CN(C)C(C)=O | 13 | 1 | -5 | x | x | x | x
C[C@H]1CN([C@@H](C)CO)C(=O)c2cc(/C=C/c3ccccc3)cnc2O[C@@H]1CN(C)S(=O)(=O)c1ccccc1F | -70 | -7 | 126* | 104* | 64 | 18 | 37*
COc1ccc2c3c([nH]c2c1)[C@@H](CO)N(Cc1ccccc1Cl)CC31CN(C(=O)C2CC2)C1 | -71 | 5 | x | x | x | x | x
CN(C)CC#Cc1ccc([C@@H]2[C@H]3CN(C(=O)Nc4ccccc4F)CCCCN3[C@H]2CO)cc1 | 8 | 3 | 68 | x | x | x | x
N#C[C@@H]1[C@H](c2ccc(C3=CCCC3)cc2)[C@H](CO)N1C(=O)C1CC1 | 5 | -7 | 95 | x | x | x | x
C[C@H]1CN([C@@H](C)CO)S(=O)(=O)c2ccc(C3=CCCC3)cc2O[C@@H]1CN(C)C(=O)c1ccc(F)cc1 | -53 | 5 | x | x | x | x | x
O=C1CNC[C@@H]2[C@@H](c3ccc(-c4ccccc4F)cc3)[C@H](CO)N12 | -20 | -2 | x | x | x | x | x
C[C@@H]1CCCCO[C@@H](CN(C)C(=O)Nc2ccccc2)[C@H](C)CN([C@@H](C)CO)C(=O)c2cc(NC(=O)Nc3ccc(F)cc3)ccc2O1 | 22 | x | 97* | 114* | 58 | -16 | -20
C/C=C/c1ccc([C@@H]2[C@@H](CNC(=O)C3CCC3)N(C(=O)NCCC)[C@H]2CO)cc1 | -73 | 11 | -2 | x | x | x | x
COc1ccc(S(=O)(=O)N(C)C[C@@H]2OCCCC[C@@H](C)Oc3ccc(NS(=O)(=O)c4ccc(Cl)cc4)cc3C(=O)N([C@@H](C)CO)C[C@H]2C)cc1 | -41 | -1 | x | x | x | x | x
C[C@H]1CN([C@@H](C)CO)C(=O)c2cc(NC(=O)Nc3ccc(C(F)(F)F)cc3)ccc2O[C@@H]1CN(C)S(C)(=O)=O | 1 | 0 | x | x | x | x | x
C[C@@H]1CCCCO[C@H](CN(C)S(=O)(=O)c2ccc(Cl)cc2)[C@@H](C)CN([C@H](C)CO)C(=O)c2cc(NC(=O)Nc3ccc(C(F)(F)F)cc3)ccc2O1 | -61 | 4 | 112* | 102* | 108* | 17 | 31*
C[C@@H]1CN([C@@H](C)CO)C(=O)c2cccc(NC(=O)c3cnccn3)c2O[C@H]1CN(C)Cc1ccc(C(=O)Nc2ccccc2N)cc1 | -93* | 6 | 112* | 107* | 85 | 33 | 42*
COCC(=O)N(C)C[C@H]1Oc2ncc(-c3ccc(F)cc3)cc2C(=O)N([C@@H](C)CO)C[C@@H]1C | 0 | -1 | -6 | x | x | x | x
CN1CCCCN2[C@H](CO)[C@@H](c3ccc(C#Cc4ccccc4F)cc3)[C@@H]2C1 | -34 | 0 | 82 | x | x | x | x
COc1ccc(NC(=O)N(C)C[C@H]2Oc3ccc(NS(=O)(=O)c4ccc(F)cc4)cc3CC(=O)N([C@@H](C)CO)C[C@@H]2C)cc1 | 5 | 14 | 19 | x | x | x | x
C[C@@H]1CN([C@@H](C)CO)S(=O)(=O)c2ccc(C3=CCCCC3)cc2O[C@@H]1CN(C)Cc1cccnc1 | -37 | -19 | x | x | x | x | x
SMILES | Pf Dd2 inh | C diff growth | T cruzi growth-1 | T cruzi growth-2 | T cruzi growth-3 | 3T3 cytotox | NIH3T3 tox 2
O=C(NCCc1ccccc1)[C@H]1[C@H](CO)[C@H]2Cn3c(cccc3=O)[C@@H]1N2C(=O)C1CCC1 | 0 | -4 | 99* | 66 | 21 | 10 | -11
Cc1ccc(-c2ccc([C@@H]3[C@@H](CO)N4CCCCN(C(=O)Nc5cccc(F)c5)C[C@@H]34)cc2)cc1 | -20 | 65 | 105* | 89 | u | 69* | 105*
O=C(CN1CCOCC1)N1CC[C@H]2[C@H](CO)Nc3ccc(-c4ccc(F)cc4)cc3[C@H]21 | -25 | 3 | 86 | x | x | x | x
CCC(=O)N1CC[C@@H]2[C@H](CO)Nc3ccc(C#Cc4ccc(F)cc4)cc3[C@@H]21 | 12 | -10 | 106* | 105* | 74 | 18 | 50*
C[C@H]1CN([C@@H](C)CO)C(=O)CCCn2cc(nn2)CO[C@H]1CN(C)Cc1ccc(C(F)(F)F)cc1 | 1 | x | 58 | x | x | x | x
C[C@H]1CN([C@@H](C)CO)S(=O)(=O)c2ccc(C#Cc3ccccc3)cc2O[C@@H]1CN(C)C(=O)Nc1ccccc1 | -45 | 29 | 119* | 102* | 67 | -19 | 40*
CC(C)CC#Cc1ccc2c(c1)O[C@@H](CN(C)C(=O)Cc1ccccc1)[C@H](C)CN([C@H](C)CO)S2(=O)=O | -68 | 8 | 129* | 105* | 99* | -12 | 107*
O=C(c1ccc(F)cc1)N1CCCCN2[C@H](CO)[C@H](c3ccc(C#CC4(O)CCCC4)cc3)[C@@H]2C1 | 17 | 6 | 107* | 103* | -23 | 13 | 18
CCCC#Cc1ccc([C@H]2[C@@H](CO)N(C(C)=O)[C@H]2CNC(=O)C2CC2)cc1 | -16 | -9 | x | x | x | x | x
COCC(=O)N1[C@@H]2CN(C(=O)c3ccccc3)c3ccccc3[C@@H]2[C@@H]1CO | -42 | 3 | -27 | x | x | x | x

Source: PubChem BioAssay (Broad Institute)
